Assay outcomes as filed in PubChem.
Calb biofilm kill: clotrimazole potentiators killing Candida biofilms, primary screen, with clotrimazole, Alamar Blue; 85,000 compounds, 0.14% hits; inhibition, % at 6 µM; AID 834, 2007; C. albicans biofilm + clotrimazole;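 active = inhibition above 20%; inactive = inhibition below 20%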;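 also: preformed 24 hr biofilms exposed to compound for 48 hr; 0% = biofilm without compound and 100% = blank killed by clotrimazole plus chlorhexidine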
PLAP activator: PLAP enzyme activators, biochemical, luminescence, HTS | activation fold at 20 µM | Alkaline phosphatase, placental type (Homo sapiens), P05187 | purified PLAP enzyme, luminescent substrate read-out; hits give high values | 96,000 compounds, 1.2% hits; in the data active = activation fold above about 2
HePTP inhibitor: inhibitors of human HePTP phosphatase, primary screen, biochemical, absorbance, leukemia target | AID 521, 2006 | 110,000 compounds, 0.64% hits | recombinant HePTP phosphatase activity, OD absorbance | inhibition, % at 20 µM | Tyrosine-protein phosphatase non-receptor type 7 (Homo sapiens), P35236; in the data active = inhibition above about 50%;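 also: plate controls were vehicle for no effect and reference inhibitor for full effect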
D1 mod: D1 CRE-luciferase signal change, two-sided – cell-based, HEK293 D1, dopamine EC30, D1 allosteric modulator project, primary screen | D(1A) dopamine receptor (Homo sapiens), P21728 | dopamine EC30 potentiation; actives deviate in either direction | 58,000 compounds, 5.9% hits | B-score at 10 µM | AID 641, 2007;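 active = luminescence count or its row- and column-corrected plate score outside the 99.7% band of the plate's sample wells, on either side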
hDAT+cocaine: changed hDAT dopamine uptake under cocaine IC80, either direction, primary screen, cocaine antagonist project, cell-based, LLC-PK1 hDAT, [14C]-dopamine uptake, MLSMR. 110,000 compounds, 1.3% hits. B-score at 10 µM. Sodium-dependent dopamine transporter (Homo sapiens), Q01959. LLC-PK1 hDAT cells, [14C]-dopamine uptake with cocaine IC80; actives deviate in either direction;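 active = Z score or B-score, a plate-position-corrected score, falls beyond the plate's 99.7% confidence bounds, in either direction; inactive = both scores lie inside the 99.7% bounds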;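 also: scored against the spread of the other compound wells on the same plate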
TNAP act DEA: human TNAP enzyme activators, primary screen, biochemical, luminescent, intermediate phosphate acceptor level. 64,000 tested, under 10 active. purified TNAP, CDP-star luminescence, 100 mM DEA, 30 min; hits give high values; scale: 0 levamisole-inhibited, 1 vehicle-only enzyme. Alkaline phosphatase, tissue-nonspecific isozyme (Homo sapiens), P05186. activation factor at 20 µM;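 active = activation factor of at least 2 at 20 µM, relative to controls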
Target sequence (P05186 whole entry, looked up): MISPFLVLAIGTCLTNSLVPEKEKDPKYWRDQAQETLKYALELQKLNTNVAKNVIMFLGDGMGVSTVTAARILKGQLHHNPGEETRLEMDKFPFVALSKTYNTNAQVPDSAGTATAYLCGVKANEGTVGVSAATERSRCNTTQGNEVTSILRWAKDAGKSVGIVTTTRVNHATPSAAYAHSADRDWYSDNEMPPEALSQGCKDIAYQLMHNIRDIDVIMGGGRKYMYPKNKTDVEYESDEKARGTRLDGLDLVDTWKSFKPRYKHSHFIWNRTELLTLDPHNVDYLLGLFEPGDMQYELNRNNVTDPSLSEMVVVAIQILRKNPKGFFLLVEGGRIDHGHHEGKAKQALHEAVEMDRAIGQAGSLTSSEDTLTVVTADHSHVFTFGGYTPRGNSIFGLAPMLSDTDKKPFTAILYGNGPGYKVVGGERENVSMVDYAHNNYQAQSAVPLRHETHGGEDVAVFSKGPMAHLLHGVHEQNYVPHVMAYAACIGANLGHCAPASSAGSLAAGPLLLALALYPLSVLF
Starred values were filed as active, the others as inactive; x = no result shown. The entries come from a sample that favours hits as a whole.

SMILES | Calb biofilm kill | PLAP activator | HePTP inhibitor | D1 mod | hDAT+cocaine | TNAP act DEA
CC(C)(C)c1ccc(CSc2nc3ccccc3c(=O)[nH]2)cc1 | x | x | 69* | x | x | x
O=C(c1ccco1)N1CCN(C(=O)c2ccc(COc3ccc4c(c3)CCC4)o2)CC1 | 3 | 1.2 | x | x | 3.7* | x
CNC(=O)c1ccc(Nc2nnc(C)c3ccccc23)cc1 | -3 | x | x | x | 0.54 | x
O=C(OCc1ccc(Cl)cc1Cl)c1cccnc1Cl | 9 | 1.2 | x | x | -8.6* | x
CN1CCC(=C2c3ccccc3CC(=O)c3sccc32)CC1 | -2 | x | 5 | -6.8* | 0.072 | 0.9
CCn1c(SCC(=O)Nc2cc(C)on2)nc2sc(C)c(C)c2c1=O | 2 | 1.1 | -2 | 6.9* | x | 0.9
CN(C)c1nc(Oc2ccc(=O)n(-c3ccccc3)n2)nc(N2CCOCC2)n1 | -1 | 1.7 | 4 | 5.6* | 0.0014 | 0.9
CN1C(C(=O)NCc2cccc(C(F)(F)F)c2)CC2Cn3c(nc4cc5ccccc5cc43)C21 (stereo not drawn) | x | x | x | x | 1.5* | x
O=C(Oc1cccc(NC(=O)c2ccco2)c1)c1cccc(S(=O)(=O)N2CCCCC2)c1 | 4 | 1 | x | x | -7.9* | x
Cc1ccc(C#N)c(SCC(N)=O)n1 | x | x | 6 | x | x | x
C/C(=N\NC(=O)c1c[nH]c2ccccc12)c1ccc(C)o1 | 0 | 2.6* | x | x | 1 | x
CCc1ccc(/C=C2\SC(=O)NC2=O)cc1 | x | x | -3 | x | x | x
COc1ccc(-c2ncc3ccccn23)cc1 | 9 | 1.2 | 0 | -0.06 | -0.24 | 0.9
COc1ccc(CC(=O)Nc2cc(C)on2)cc1 | 12 | 0.8 | 2 | -0.039 | 0.32 | 1
CSc1nnc2n(-c3ccccc3)c(=O)c3c4c(sc3n12)CC(C(C)(C)C)CC4 (stereo not drawn) | x | x | 3 | x | x | x
CC(C)Nc1nc(NC(C)C)nc(N(C)N)n1 | x | 1.2 | x | x | 1.2 | x
Cn1cccc1/C=C1/C(=O)NC(=S)N(c2cccc(Cl)c2)C1=O | x | x | 101* | x | x | x
CCCCc1nc(SCC(=O)Nc2cc(C)on2)n[nH]1 | 9 | 2.3* | 4 | 1.1 | 0.48 | 0.6
O=C(O)c1ccc2c(c1)C1C=CCC1C(c1cccc([N+](=O)[O-])c1)N2 (stereo not drawn) | x | x | 102* | x | x | x
O=C(NCC1CCCO1)c1cc(-c2ccc(Cl)cc2)nc2ccccc12 (stereo not drawn) | x | x | 2 | x | x | x
Cc1ccc(NC(=O)c2c(-c3ccccc3)noc2C)cc1C | x | x | 104* | x | x | x
CCOc1cc(/C=C2/C(=N)N3N=C(CC)SC3=NC2=O)ccc1OC(=O)c1cccc([N+](=O)[O-])c1 | x | x | 103* | x | x | x
C/C(=N\NC(=O)C(C)Sc1nc(C)cc(C)n1)c1ccc(Br)cc1 (stereo not drawn) | x | x | 6 | x | x | x
Cc1nc2c(C(=O)N3CCN(C)CC3)cnn2c(C)c1Cc1ccc(Cl)cc1 | 2 | 2.1* | x | x | 0.61 | x
O=C(Nc1ccc(S(=O)(=O)N2CCCCCC2)cc1)c1cccs1 | x | x | 4 | x | x | x
SMILES | Calb biofilm kill | PLAP activator | HePTP inhibitor | D1 mod | hDAT+cocaine | TNAP act DEA
O=Cc1cc(Br)ccc1OCc1ccccc1F | x | x | 3 | x | x | x
CCn1c(COc2cccc3ccccc23)nnc1SCC(=O)OC1CCCCC1 | 2 | 2.5* | x | x | -0.012 | x
CCN(C(=O)c1cc2ccccc2oc1=O)c1ccccc1 | -3 | 0.9 | x | x | -1.4 | x
O=C(O)c1cccc(-c2nnn(Cc3ccccc3Cl)n2)c1 | 1 | x | x | x | 0.4 | x
CCOc1ccc(C(=O)N/N=C/c2ccc(-c3ccc(S(=O)(=O)Nc4ncccn4)cc3)o2)cc1 | x | 2.1* | x | x | -1.2 | x
COc1ccc(C(=O)/C=C/c2ccc3c(c2)OCO3)cc1OC | x | x | 4 | x | x | x
O=C(O)COc1ccc(N2C(=O)c3ccc(C(=O)O)cc3C2=O)cc1 | x | x | -6 | x | x | x
